PHOSPHO1 block: PHOSPHO1 (human) inhibition; Q8TCT1; recombinant PHOSPHO1, absorbance phosphatase assay; inhibition, % at 13.3 µM; hit rate 1.1% among 290,000; in the data active means inhibition above about 60%
Target sequence (Q8TCT1 whole entry, looked up): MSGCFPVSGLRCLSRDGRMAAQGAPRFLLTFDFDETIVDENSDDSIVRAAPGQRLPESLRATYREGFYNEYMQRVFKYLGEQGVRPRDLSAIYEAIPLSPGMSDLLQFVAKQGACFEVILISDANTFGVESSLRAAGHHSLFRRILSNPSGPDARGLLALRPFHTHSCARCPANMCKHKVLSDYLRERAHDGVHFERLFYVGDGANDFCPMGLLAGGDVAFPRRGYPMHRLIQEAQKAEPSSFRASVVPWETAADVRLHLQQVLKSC
TPT1 inhibitor: blocks Candida albicans tRNA 2'-phosphotransferase; recombinant caTPT1, FP RNA substrate dephosphorylation; inhibition, % at 5 µM; hit rate 0.81% among 300,000; AID 1962;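 active means inhibition above the mean of all tested compounds plus 3 SD, set per screening campaign, cut at about 24% in these data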;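 further: plate controls were DMSO alone for no effect and ferristatin control at 100 nM for full effect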
Platelet DG rel: modulates dense granule release in human platelets. inhibition, %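 (compounds screened at 7.5 µM in platelet-rich plasma)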. human platelet-rich plasma, SFLLRN dense granule ATP release, luminescence. hit rate 0.22% among 300,000;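 active means mean replicate score, as percent of positive control, at or above 50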
Rtt109 Vps75: blocks Candida albicans Rtt109/Vps75 acetyltransferase activity | hit rate 0.16% among 330,000 | purified Rtt109/Vps75, ThioGlo CoA-SH fluorescence, 4 h | inhibition, % at 34.9 µM | AID 540336;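 active means inhibition of at least 50% in every replicate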
WT yeast gro inh: growth inhibition of WT yeast, mitochondrial fusion screen. mitochondrial fusion phenotypic screen, WT strain. inhibition, % at 10 µM. hit rate 2.1% among 190,000. AID 1362; in the data active means inhibition above about 58%; tested in S. cerevisiae
SKKanGAS inh: SKKanGAS growth inhibition | S. pyogenes SKKanGAS, kanamycin growth, BacTiter-Glo, 6 h | inhibition, % at 7.5 µM | hit rate 1.3% among 300,000;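 active means mean replicate score, as percent of positive control median, at least 50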;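 further: strain carries kanamycin resistance gene driven by streptokinase promoter and grows in 40 µg/ml kanamycin; loss of luminescence reflects streptokinase promoter inhibition or plain growth inhibition; 0% = median of DMSO wells and 100% = positive control at its reference dose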
Active calls of the source: *; · = no result given. Most compounds without a hit are left out; they make up all but 3.9% or so of the library.

SMILES	PHOSPHO1 block	TPT1 inhibitor	Platelet DG rel	Rtt109 Vps75	WT yeast gro inh	SKKanGAS inh
Cc1cc(C)cc(NC(=O)c2cccc(C(=O)Nc3cc(C)cc(C)c3)n2)c1	3	-4	2	-4	·	4
CN=Cc1sc2ccccc2c1O	24	0	7	-7	-2	-4
O=C(Nc1ccccc1N1CCOCC1)c1cccc(Oc2ccccc2)c1	37	-2	4	-3	·	-2
COc1ccc(C(=O)NNC(=O)Cc2nc3nc(C)cc(C)n3n2)cc1	24	-3	-2	4	·	1
Cc1onc(-c2ccccc2)c1C(=O)NC(=S)NNC(=O)c1ccncc1	5	0	-1	0	-6	35
Cc1ccccc1N1C(S)=C(C#N)C(=O)NC1c1ccco1 (stereo not drawn)	8	3	3	-1	-12	1
Cc1ccc(C)c(-c2nnc(NC(=O)C3=COCCO3)o2)c1	·	-2	15	-3	·	-3
CC(=O)Nc1ccc(NC(=O)Nc2cccc(Cl)c2)cc1	14	-6	6	-3	·	-7
Cc1cccc(-n2c(-c3csc4ccccc34)n[nH]c2=S)c1	0	1	-1	-4	64*	2
Cc1nn(-c2ccccc2)c2c1C(c1ccc(O)c(O)c1)N1C(=N2)C(Nc2ccccc2)=Nc2ccccc21 (stereo not drawn)	-66	18	2	-8	2	88*
CCCn1c(NC(=O)c2ccccc2)nc2ccccc21	15	2	-5	-4	-5	69*
CCOc1ccc(N2C(=O)CC(Sc3nnnn3-c3ccccc3)C2=O)cc1 (stereo not drawn)	6	·	6	5	59*	0
Cc1ccc(Cn2ccc(=O)c(OCc3c(Cl)cccc3Cl)c2C)cc1	-12	4	5	0	77*	70*
Cn1c(NCc2ccccc2Cl)nc2ccccc21	·	-7	22	6	15	5
COCCCC1CCN(C(=O)C2CCC(=O)N(CC3CCCCC3)C2)CC1 (stereo not drawn)	36	·	-5	2	·	-1
COc1ccc(C)cc1NC(=O)NCc1ccco1	61*	2	3	-3	-6	-4
COc1cc(/C=N/Nc2nc(Nc3ccc(C)cc3)nc(-n3nc(C)cc3C)n2)cc(OC)c1OC	7	0	-1	-1	10	74*
O=C(COC(=O)COc1ccccc1)NC12CC3CC(CC(C3)C1)C2	·	·	·	1	·	·
COc1cc(CNn2c(C)n[nH]c2=S)cc(Cl)c1OCc1ccc(F)cc1	90*	-5	0	5	71*	2
COc1ccccc1CN1CC(C(=O)NC2(c3ccccc3)CC2)CCC1=O (stereo not drawn)	26	-4	6	4	·	3
Cc1ccc2cccnc2c1NC(=S)NC(=O)c1ccccc1	69*	4	-2	4	-6	10
CC(C)c1cc(C(=O)N2CCCC(Nc3ccc(F)cc3)C2)n[nH]1 (stereo not drawn)	33	-4	-5	12	·	18
Cc1cc(C)c2nc(SCCc3ccccc3)nc(C)c2c1	2	-3	-2	-3	6	71*
Cc1cc(=O)n2nc(N3CCC(C(=O)Nc4cccc(Cl)c4C)CC3)sc2n1	-8	0	-9	-2	·	2
CNC(=O)NC(=O)CSc1ccc(S(=O)(=O)N2CCOCC2)cn1	·	·	·	-8	·	·
SMILES	PHOSPHO1 block	TPT1 inhibitor	Platelet DG rel	Rtt109 Vps75	WT yeast gro inh	SKKanGAS inh
Cc1ccc(C(=O)NC(=S)N2CC(C)OC(C)C2)cc1[N+](=O)[O-] (stereo not drawn)	90*	4	26	2	-4	·
CCCCCc1ccc(C(=O)CCCC)c(=S)[nH]1	2	-4	8	0	66*	13
COc1ccc(C(=O)NC(=S)Nc2cccc(NC(=O)c3ccco3)c2)cc1[N+](=O)[O-]	11	0	-6	5	6	21
O=C(O)C1OC1(c1ccccc1Cl)c1ccccc1Cl (stereo not drawn)	·	·	·	1	·	·
Cn1nc(C(=O)Nc2cccc(C(F)(F)F)c2)ccc1=O	37	3	·	-10	15	·
c1ccc(Oc2ccc(-c3ccnc4nc(N5CCOCC5)nn34)cc2)cc1	50	-2	-3	-8	-1	5
Cc1cc(C(=O)N2CCc3c([nH]c4ccccc34)C2c2cccc(Cl)c2)nn1C (stereo not drawn)	2	-4	-1	-1	61*	29
CC(=O)OCCNc1cc(Sc2nc3ccccc3[nH]2)c2nonc2c1[N+](=O)[O-]	-2	-1	0	70*	13	53*
CCn1c(=O)cc(SCC(=O)N2CCOCC2)c2ccccc21	0	3	13	2	0	0

Screening results deposited in PubChem by several laboratories.
